From the supplement of paper PMC3334620
In all, about 33,000 sequences were measured (“E-score (-0.5 to 0.5)”: median about -0.017, highest 2% from about 0.3 on). The list comes from a sample in which the highest values are over-represented; it also holds similar and randomly drawn sequences.

target: T1, Sut1 (UniProt P53032); assay: PBM E-score (8-mer binding enrichment) (E-score (-0.5 to 0.5)); higher = stronger / more preferred TF binding; settings: protein concentration: 200 nM; construct: GST-full length
T1 sequence: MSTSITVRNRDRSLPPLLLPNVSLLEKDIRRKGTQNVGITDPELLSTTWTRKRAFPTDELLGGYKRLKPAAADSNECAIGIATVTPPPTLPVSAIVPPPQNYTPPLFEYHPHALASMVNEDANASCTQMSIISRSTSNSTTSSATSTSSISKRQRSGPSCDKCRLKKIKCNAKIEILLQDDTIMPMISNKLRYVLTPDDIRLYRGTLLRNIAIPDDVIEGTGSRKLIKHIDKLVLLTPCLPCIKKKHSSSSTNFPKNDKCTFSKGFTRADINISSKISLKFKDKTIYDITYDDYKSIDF
Method: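 Universal 'all 10-mer' protein binding microarrays (Agilent AMADID 015681) probed with GST-tagged S. cerevisiae TFs (full-length or DBD) made by in vitro transcription/translation (PURExpress), about 100-200 nM. Bound TF was detected with fluorescent anti-GST. Each ungapped 8-mer (which stands for itself and its reverse complement) is scored by the PBM enrichment score (E-score), a modified Wilcoxon-Mann-Whitney statistic from -0.5 to +0.5, computed with the Universal PBM Analysis Suite. Scale: above 0.35 generally sequence-specific binding.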

| Sequence | PBM E-score |
| --- | --- |
| ATCCGGTG | 0.0918 |
| CTCTCGAA | -0.282 |
| CAATTATA | 0.164 |
| AAATTCCA | 0.241 |
| TACAGGCA | 0.085 |
| GAATCGCA | -0.0351 |
| AGCAGTAA | 0.0389 |
| AGACGGAA | 0.0433 |
| AAGTTATA | 0.186 |
| AAATCGGT | 0.0195 |
| AAATAAGT | 0.109 |
| CGTCCGAG | 0.149 |
| ATTTAACC | 0.154 |
| CCTCCGAA | 0.121 |
| TATATATA | 0.381 |
| ATCCATTA | 0.076 |
| AATTTAAC | 0.255 |
| GGAGTTAC | 0.367 |
| AAACCTAT | 0.123 |
| TCCAGAGA | -0.187 |
| TTAAATAA | 0.259 |
| CTCCGGCC | 0.376 |
| GGATAAAA | 0.252 |
| AATATATC | 0.322 |
| ATCCGCAC | -0.0365 |

| Sequence | PBM E-score |
| --- | --- |
| GGCTCCGA | 0.338 |
| TTACGGAA | 0.198 |
| GAAGCTCC | 0.35 |
| AGCGTCCC | -0.168 |
| ATTCCGAG | 0.341 |
| AGACTTAA | -0.137 |
| ATGCGGAG | 0.259 |
| AGGCCCTG | -0.302 |
| ACCCCGGT | 0.191 |
| CAACGGAA | 0.25 |
| TATGCTGA | 0.175 |
| CCACCGGG | -0.0405 |
| TACGGACA | 0.282 |
| CAGTCCGG | 0.353 |
| AGTCCGGC | 0.467 |
| AGTCTCTG | -0.12 |
| GCAGCAGA | -0.175 |
| AGGAGTAG | -0.0194 |
| CTGCGTTC | 0.0373 |
| ACACCGCA | 0.0401 |
| CGTTCGTA | 0.15 |
| CTCCCGGA | 0.232 |
| CTAACTAC | 0.00799 |
| CGCGCCTC | 0.0917 |
| ATAATATA | 0.301 |

| Sequence | PBM E-score |
| --- | --- |
| TCCGAAGA | 0.39 |
| ATCCGTTA | 0.275 |
| GTTGTTGA | 0.0996 |
| TCATACAA | 0.304 |
| ACGTCGAT | 0.0428 |
| AAGCTCCG | 0.455 |
| AGTATATG | 0.00722 |
| GTTTCGTA | 0.0481 |
| TGCGTTAA | -0.00864 |
| GACCGGAC | 0.364 |
| CCCGGATA | 0.123 |
| AATATTAG | 0.192 |
| AAAATTAG | 0.155 |
| ATCGGACC | 0.353 |
| AGTCCCGG | 0.1 |
| CGACGGGC | -0.197 |
| GTAATTAA | 0.161 |
| ATCTTATC | 0.154 |
| GGGGGCAA | -0.211 |
| GGCTCATA | -0.0389 |
| ACGGAGTG | 0.42 |
| CAGTCCGC | 0.196 |
| GGGACAAC | -0.231 |
| AAAATGAT | 0.342 |
| GAGGACTA | 0.0368 |

| Sequence | PBM E-score |
| --- | --- |
| ATCCGTAC | 0.178 |
| CGTGCAGA | -0.148 |
| CCATACAA | 0.0626 |
| CTACCCAG | -0.18 |
| CAGGTGAC | -0.157 |
| ATCTCGGC | 0.13 |
| GAATTCGA | 0.0801 |
| CGGAGCCC | 0.183 |
| ATGTTCGG | 0.181 |
| ATACTCCG | 0.487 |
| GTCCGATA | 0.362 |
| CCCGGGCA | -0.229 |
| AAGAGCGG | 0.0491 |
| AATACAAA | 0.348 |
| AGTGCTCA | -0.105 |
| AGGAGATC | 0.0207 |
| CGGATAAA | 0.341 |
| ATCGGAAC | 0.14 |
| GAAACTCA | 0.0707 |
| GTAGCAGA | 0.0197 |
| CTCTTAAC | 0.042 |
| GGCCGGCC | -0.0421 |
| AATAAGGG | -0.0871 |
| AAAACTAT | 0.231 |
| GTCCGTTA | 0.376 |

| Sequence | PBM E-score |
| --- | --- |
| ACAGCATG | -0.124 |
| CATAACAC | 0.0299 |
| GTTTCGAA | 0.0889 |
| ACAAGCAG | 0.0716 |
| AAATATGT | 0.317 |
| TATTAATA | 0.167 |
| GGAGAGCA | -0.125 |
| CCCTACCG | -0.233 |
| ATCCGCGA | -0.0287 |
| CAAGATTC | 0.235 |
| GCATATCC | -0.196 |
| AGAGCGGA | 0.318 |
| ATAAATAT | 0.341 |
| AACCTTGA | 0.116 |
| ACCCGGAA | 0.197 |
| AGTATATC | 0.12 |
| ATGCAGCC | -0.0379 |
| GATCCGAA | 0.26 |
| CACCGTGC | -0.263 |
| ACCCCGGC | 0.183 |
| CCCGAAGG | -0.0908 |
| CTCGCCAG | -0.204 |
| TAAAACAA | 0.207 |
| AGAAATTA | 0.335 |
| GCAACGGA | 0.306 |

| Sequence | PBM E-score |
| --- | --- |
| AATATACT | 0.277 |
| ATACGGAT | 0.0822 |
| CCGGAAAC | 0.245 |
| GACGCGTC | -0.325 |
| ATTATAAT | 0.378 |
| CCTTAAAA | 0.0539 |
| TAGCTATA | -0.0172 |
| GGACGTAA | -0.136 |
| GGGACTAC | -0.162 |
| ACAAATAT | 0.339 |
| AACTAAAG | 0.195 |
| ATACGTTC | -0.101 |
| CCGCGGAC | 0.274 |
| ATATAAAA | 0.205 |
| TCCGGAAA | 0.411 |
| ATCGACCC | 0.0935 |
| CACTTATA | 0.0975 |
| AGTACCTG | 0.0244 |
| CCAACGGA | 0.207 |
| TATGAACA | 0.0917 |
| CTACACAG | -0.108 |
| CACAAAGG | -0.0165 |
| AAGATCAA | 0.0587 |
| CACCCCGG | 0.0471 |
| CTTCTTCA | -0.102 |

| Sequence | PBM E-score |
| --- | --- |
| GCCGTTAA | 0.092 |
| AGATATAG | 0.18 |
| CTGGTTTA | -0.0882 |
| GGGGCCAC | -0.304 |
| GGCCGGCA | 0.00533 |
| CCAACCAG | -0.187 |
| ATAAAATG | 0.289 |
| TGAATTCA | 0.0862 |
| TATAAAAA | 0.318 |
| GGTGTAGA | -0.149 |
| GTAACGCA | 0.021 |
| CAGATACC | -0.149 |
| CTCCGGGA | 0.436 |
| CGGACTAC | 0.464 |
| GAAAGAAA | 0.294 |
| TAATGAAA | 0.154 |
| GCGAGAAA | 0.0168 |
| CTCCGAAA | 0.46 |
| GCATCGGA | 0.348 |
| CATCGGTC | -0.106 |
| AAGGTCTA | -0.127 |
| CAGTCGAG | -0.103 |
